# Test results taken from PubChem BioAssay.
# Active and inactive are the calls of the source.
# Key:
# [1] = system: Plasmodium falciparum Sir2 (PF13_0152, Sir2A); assay: Plasmodium falciparum Sir2A binding compounds – biochemical, small-molecule microarray, 635 nm fluorescence, primary screen (AID 1098); conditions: fluorescence 635 nm, higher = more signal;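 further: score merges spot fluorescence intensity with its signal-to-noise ratio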
# [2] = probe aDKK1 binding to arrayed compounds – biochemical, biotinylated probe, 635/667 nm fluorescence, primary screen (AID 1099); conditions: small-molecule microarray, higher = more signal;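 further: score merges 667nm spot fluorescence with signal to noise across triplicate slides; reference of the scale not given here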
# [3] = probe aCHRDL2 binding to arrayed compounds – biochemical, biotinylated probe, 635/667 nm fluorescence, primary screen (AID 1100); conditions: small-molecule microarray, higher = more signal
# [4] = change in splice reporter luminescence, either direction, cell-based, HEK293, spliceosome inhibition project, primary screen (AID 1101); conditions: HEK293 splicing luciferase reporter, 24 h, higher = more signal, called active from +8 up or from −8 down;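 further: HEK293 cells carrying a splicing-competent luciferase reporter gene; test concentration not given here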
# [5] = target: Fibroblast growth factor 10 (Homo sapiens) (UniProt O15520); assay: compounds binding fibroblast growth factor 10 – biochemical, small-molecule microarray, 635 nm fluorescence, primary screen (AID 1102); conditions: FGF10 binding, fluorescence 635 nm, higher = more signal
# Fibroblast growth factor 10 (Homo sapiens), sequence (O15520 whole entry, looked up): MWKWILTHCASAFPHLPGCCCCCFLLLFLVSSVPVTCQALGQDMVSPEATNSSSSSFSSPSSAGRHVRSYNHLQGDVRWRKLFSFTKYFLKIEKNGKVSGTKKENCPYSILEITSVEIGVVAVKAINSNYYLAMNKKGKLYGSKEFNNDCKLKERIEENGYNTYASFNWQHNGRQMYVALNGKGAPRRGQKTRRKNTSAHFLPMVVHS
# [6] = system: glycogen synthase kinase-3 (GSK3A per assay name; protocol says GSK3B); assay: compounds binding glycogen synthase kinase-3 – biochemical, small-molecule microarray, 635 nm fluorescence, GSK3A, primary screen (AID 1103); conditions: fluorescence 635 nm, higher = more signal; further: the record names both GSK3A and GSK3B
# [7] = target: Epidermal growth factor receptor (Homo sapiens) (UniProt P00533); assay: compounds binding epidermal growth factor receptor – biochemical, small-molecule microarray, 635 nm fluorescence, primary screen (AID 1104); conditions: EGFR binding, higher = more signal;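 further: score merges 667 nm emission intensity with spot signal to noise over triplicate slides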
# Epidermal growth factor receptor (Homo sapiens), sequence (P00533 whole entry, looked up): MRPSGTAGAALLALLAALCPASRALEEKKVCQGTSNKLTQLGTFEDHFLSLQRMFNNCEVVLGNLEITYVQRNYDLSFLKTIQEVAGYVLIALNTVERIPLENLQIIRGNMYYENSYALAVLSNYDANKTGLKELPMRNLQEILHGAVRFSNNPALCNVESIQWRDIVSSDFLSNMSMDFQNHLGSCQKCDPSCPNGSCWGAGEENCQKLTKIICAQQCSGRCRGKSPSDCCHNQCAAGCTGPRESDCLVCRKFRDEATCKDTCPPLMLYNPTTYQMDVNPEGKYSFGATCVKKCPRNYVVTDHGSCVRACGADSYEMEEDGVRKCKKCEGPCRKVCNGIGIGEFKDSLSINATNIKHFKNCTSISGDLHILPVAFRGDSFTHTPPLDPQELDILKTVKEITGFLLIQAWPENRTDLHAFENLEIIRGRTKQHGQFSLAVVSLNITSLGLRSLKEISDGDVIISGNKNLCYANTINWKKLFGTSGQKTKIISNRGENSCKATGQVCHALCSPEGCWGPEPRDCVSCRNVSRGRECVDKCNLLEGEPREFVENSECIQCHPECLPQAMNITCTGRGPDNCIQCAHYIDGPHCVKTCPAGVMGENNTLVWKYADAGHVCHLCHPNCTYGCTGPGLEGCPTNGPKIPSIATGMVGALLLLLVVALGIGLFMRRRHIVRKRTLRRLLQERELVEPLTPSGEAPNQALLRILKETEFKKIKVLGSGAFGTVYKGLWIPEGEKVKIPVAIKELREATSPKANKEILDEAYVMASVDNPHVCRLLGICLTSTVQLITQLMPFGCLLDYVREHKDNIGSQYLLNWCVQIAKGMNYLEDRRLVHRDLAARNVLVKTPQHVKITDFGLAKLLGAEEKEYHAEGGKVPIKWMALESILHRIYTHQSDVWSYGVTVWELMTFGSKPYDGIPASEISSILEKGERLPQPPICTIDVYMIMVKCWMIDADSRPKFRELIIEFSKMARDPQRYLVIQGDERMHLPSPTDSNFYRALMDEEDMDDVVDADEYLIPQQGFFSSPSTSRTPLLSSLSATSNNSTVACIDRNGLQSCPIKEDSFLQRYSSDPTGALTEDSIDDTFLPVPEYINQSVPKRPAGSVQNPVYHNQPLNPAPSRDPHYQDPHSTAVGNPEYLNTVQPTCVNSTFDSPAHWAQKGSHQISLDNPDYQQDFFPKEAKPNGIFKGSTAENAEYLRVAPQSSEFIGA
# [8] = target: Follistatin-related protein 3 (Homo sapiens) (UniProt O95633); assay: compounds binding follistatin-related protein 3 – biochemical, small-molecule microarray, 635 nm fluorescence, primary screen (AID 1105); conditions: FSTL3 binding, higher = more signal;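 further: score merges emission near 667 nm and signal to noise per printed spot across three slides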
# Follistatin-related protein 3 (Homo sapiens), sequence (O95633 whole entry, looked up): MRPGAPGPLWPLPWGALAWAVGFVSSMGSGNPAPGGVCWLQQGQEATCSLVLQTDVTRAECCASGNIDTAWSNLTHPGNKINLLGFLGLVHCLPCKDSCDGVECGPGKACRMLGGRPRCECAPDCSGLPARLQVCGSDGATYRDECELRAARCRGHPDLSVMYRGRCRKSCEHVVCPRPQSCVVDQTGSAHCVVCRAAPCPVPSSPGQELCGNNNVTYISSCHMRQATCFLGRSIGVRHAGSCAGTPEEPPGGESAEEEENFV
# [9] = target: Dickkopf-related protein 1 (Homo sapiens) (UniProt O94907); assay: small molecules binding DKK1 protein – biochemical, small-molecule microarray, 635 nm fluorescence scan, primary screen (AID 1106); conditions: higher = more signal;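 further: score merges emission near 667 nm with signal to noise over three replicate slides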
# Dickkopf-related protein 1 (Homo sapiens), sequence (O94907 whole entry, looked up): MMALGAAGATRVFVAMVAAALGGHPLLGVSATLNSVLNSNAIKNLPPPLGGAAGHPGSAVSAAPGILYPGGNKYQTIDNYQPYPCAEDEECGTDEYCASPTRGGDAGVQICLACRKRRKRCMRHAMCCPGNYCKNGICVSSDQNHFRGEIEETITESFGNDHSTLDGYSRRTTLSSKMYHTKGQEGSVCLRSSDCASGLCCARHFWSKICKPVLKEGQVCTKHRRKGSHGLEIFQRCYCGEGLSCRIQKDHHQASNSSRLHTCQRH
# [10] = system: Inhibin beta A chain (activin A); assay: small molecules binding activin A – biochemical, small-molecule microarray, 635 nm fluorescence scan, primary screen (AID 1107); conditions: INHBA, higher = more signal;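 further: mouse activin A protein probed at 4.33 µg/mL on printed slides; score merges bound-protein fluorescence near 667 nm with spot signal-to-noise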
SMILES,composite z-score [1],composite z-score [2],composite z-score [3],z-score [4],composite z-score [5],composite z-score [6],composite z-score [7],composite z-score [8],composite z-score [9],composite z-score [10]
C#CCOc1ccc(C[C@@H](C(=O)OC)N(CC#C)[C@@H](/C=C/C2CC2)[C@H](O)Cc2ccccc2)cc1,-0.103,-0.285,0.846,0.0683 (inactive),-0.327,-0.829,-0.92,-0.806,-0.429,0.899
O=C1C[C@@](C(=O)NCc2ccccc2)(c2ccc([N+](=O)[O-])cc2)[C@@H](c2ccc(CO)cc2)N1CC12CC3CC(CC(C3)C1)C2,1.62,-0.387,-0.371,-0.859 (inactive),1.06,1.13,0.385,0.837,0.0703,0.0162
C=CCNC(=O)[C@@H]1[C@H]2C(=O)O[C@H](c3ccccc3)[C@H](c3ccccc3)N2[C@H](c2ccc(OCCO)cc2)[C@@]12C(=O)N(C(=O)OCCOC)c1ccc(C#CCC(C(=O)OC)C(=O)OC)cc12,1.32,0.951,0.328,1.01 (inactive),1.07,1.28,0.719,1.1,1.29,-0.0578
COC(=O)C[C@H]1O[C@@H](CCc2ccccc2)[C@@H](C)[C@@H]1[Si](C)(C)c1ccc(OC)cc1,-1.04,-0.0884,-0.149,0.0234 (inactive),-0.587,-1.04,0.239,-0.232,0.149,0.0026
COc1cc(OC)c(C(O)C2C=CC3C(=O)NC(=O)C3N2Nc2ccccn2)cc1Br (stereo not given),0.968,0.615,0.483,0.893 (inactive),0.689,0.398,0.807,0.835,0.815,0.811
COc1ccccc1CN1C(=O)c2ccccc2[C@@H](C(=O)NCc2ccccc2)[C@@H]1c1ccc(CO)cc1,1.48,-0.262,0.617,-0.263 (inactive),-0.144,0.883,-0.154,-0.113,-0.258,-0.134
O=C(O)C1N=C(c2ccc(OCCCO)cc2)N(c2ccccc2)O1 (stereo not given),0.524,0.187,0.391,-0.303 (inactive),1.22,0.472,0.327,0.285,-0.0405,0.712
CCOC(=O)C1=CC[C@H]2C(=O)N(c3ccccc3)C(=O)[C@@H]12,1.67,0.143,0.0364,0.406 (inactive),1.19,0.571,0.55,1.01,0.56,0.304
CCCCC(=C=CC[C@H](O)c1cccc(OCCO)c1)C[C@H](O)c1ccccn1,0.827,-0.218,-0.302,-2.17 (inactive),0.453,-0.364,0.0715,0.0048,0.296,0.434
COc1ccc(CCNC(=O)[C@@]2(C)c3ccccc3C(=O)N(c3ccc(C)cn3)[C@H]2c2ccc(CO)cc2)cc1,-0.697,-0.0508,0.156,0.981 (inactive),-1.2,-0.831,-1.03,-1.06,-0.905,0.453
COCCCNC(=O)[C@@]1(CCS(=O)(=O)c2ccccc2)N=C(c2ccc(OCCCO)cc2)O[C@H]1c1ccccc1N=[N+]=[N-],1.41,0.879,0.942,-0.0182 (inactive),1.49,0.79,-0.0333,1.25,0.267,0.796
CCCC1(C(=O)OC)C=C2C(=C(c3ccccc3)C(=O)C2C)CN1 (stereo not given),-0.495,0.717,1.16,-1.14 (inactive),-0.157,-0.636,-0.278,-0.0458,-0.704,1.44
COCC(=C=CC[C@H](O)c1ccccc1OCCO)CCO,1.52,0.0439,-0.423,0.338 (inactive),0.919,0.485,-0.865,0.612,0.274,0.564
O=C1C2C=CC(C(O)C=Cc3ccc([N+](=O)[O-])cc3)N(n3cnnc3)C2C(=O)N1Cc1ccccc1 (stereo not given),1.53,0.341,0.832,0.243 (inactive),0.466,0.587,-0.0912,0.906,0.377,1.17
O=C1OCCC/C=C\[C@H]2OC34C=CCN(c5ccc6ccccc6c5)C(=O)[C@H]3N(CCCCCO)C(=O)[C@@H]4C12 (stereo not given in full),0.227,-0.319,0.364,-0.447 (inactive),-0.862,-1.35,-0.756,-0.613,-0.974,0.633
O=C1O[C@@H](c2ccccc2)[C@@H](c2ccccc2)N2[C@@H](c3ccc(OCCO)cc3)[C@]3(C(=O)Nc4ccc(C#CC5=CCCCC5)cc43)[C@@H](C(=O)N3CCCCCCC3)[C@H]12,1.66,2.71,1.43,-0.447 (inactive),1.32,1.33,1.71,1.58,2.08,1.91
